These results are taken from PubChem BioAssay (Tox21).

In experiment [1] the target is Luciferin 4-monooxygenase (Photinus pyralis) (UniProt P08659). In words: qHTS assay to identify small molecule inhibitors of firefly luciferase (AID 1224835). Also: nearly all actives have a fitted effect of over 25% in size. Also: potency is read from the fitted curve at half-maximal effect. The method, boiled down:
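Inhibition of purified Photinus luciferase is measured by luminescence. Substrate levels (D-luciferin, ATP) sit at their KM values. Each compound is tested in a concentration series.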

Experiment [2] is described as follows: qHTS assay to identify small molecule agonists of the constitutive androstane receptor (CAR) signaling pathway - cell viability counter screen (AID 1224836). Also: nearly all actives have a fitted effect of over 45% in size. Put shortly:
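Cells were seeded and incubated 4 hrs. Compounds were added across 15 concentrations together with PK11195 at 0.75 uM final. Plates were incubated 23 hrs at 37 C. CellTiter-Fluor was added and fluorescence measured.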

Experiment [3] is described as follows: qHTS assay to identify small molecule antagonists of the constitutive androstane receptor (CAR) signaling pathway - cell viability counter screen (AID 1224837). Also: nearly all actives have a fitted effect of over 45% in size. Put shortly: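 Using CellTiter-Fluor, viability is scored in HepG2 cells stably carrying hCAR and a 2.2kb CYP2B6 reporter after 23 hr compound exposure across 15 concentrations, with CITCO present at 50 nM.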

Experiment [4] concerns the target Nuclear receptor subfamily 1 group I member 3 (Homo sapiens) (UniProt Q14994). As to the kind of experiment: qHTS assay to identify small molecule antagonists of the constitutive androstane receptor (CAR) signaling pathway (AID 1224838).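 Also: HepG2 cells stably expressing hCAR with CYP2B6 luciferase reporter stimulated by CITCO; nearly all actives have a fitted effect of over 40% in size.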 Put shortly:
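Reporter luminescence was quantified after 24 h exposure of hCAR/CYP2B6-2.2kb double-stable HepG2 cells to compounds at 15 concentrations in the presence of 50 nM CITCO final.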

Experiment [5] is described as follows: qHTS assay to identify small molecule antagonists of the estrogen related receptor signaling pathway with the pleiotropic PPARgamma coactivator (PGC) from Tox21 10K library - cell viability counter screen (AID 1224840; active = well fitted cell-killing curve with a large enough effect in the repeat runs, not every such curve was filed as active; also: nearly all actives have a fitted effect of over 40% in size). The method, boiled down:
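Here the PGC/ERR cells serve as a cytotoxicity control: they are exposed to compounds for 17.5 hours at 37 C, and live-cell signal is quantified using CellTiter-Fluor fluorescence.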

Experiment [6] concerns the target Thyrotropin receptor (Homo sapiens) (UniProt P16473). As to the kind of experiment: qHTS assay to identify small molecule agonists of the thyroid stimulating hormone receptor (TSHR) signaling pathway (AID 1224843; calls by dose curve; also: nearly all actives have a fitted effect of over 45% in size). The method, boiled down:
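HEK293 cells stably bearing the thyrotropin receptor were plated at 800 cells/well and challenged with compound (30 min, RT). Accumulated cAMP was quantified via cAMP-d2 competing for cryptate-tagged antibody.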

Experiment [7] in a line: qHTS assay to identify small molecule agonists of the hypoxia (HIF-1) signaling pathway - cell viability counter screen (AID 1224844; calls by dose curve; also: nearly all actives have a fitted effect of over 50% in size). Put shortly: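 Multiplexed with the HRE beta-lactamase assay, this viability read used CellTiter-Glo luminescence (30 min, RT) on HRE-bla ME-180 cells treated 17 hrs with compounds in 0.5% dialyzed FBS medium.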
Experiment [8] in a line: qHTS assay to identify small molecule agonists of the hypoxia (HIF-1) signaling pathway (AID 1224846; active = well fitted activation curve with a large enough effect in the signal ratio in the repeat runs, not every such curve was filed as active; the % refers to the signal ratio). The method, boiled down: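 Hypoxia-pathway activation was scored as increased beta-lactamase from an HRE-controlled reporter in ME-180 cells; plated at 2,000 cells per well with 0.5% dialyzed FBS, they were exposed 17 hrs to compounds and then given CCF4-AM.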
Experiment [9] in a line: qHTS assay to identify small molecule agonists of H2AX - cell viability counter screen (AID 1224847; calls by dose curve; also: top concentration of the series differs between compounds; nearly all actives have a fitted effect of over 30% in size). The method, boiled down: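 Cytotoxicity counter screen in wild-type CHO-K1 cells: a 3 hr compound treatment at 37C across 15 concentrations, followed by CellTiter-Glo luminescence to gauge viable cells.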
Experiment [10] can be described thus: qHTS RealTime-Glo MT Cell Viability Assay in HepG2 cells - 24 hour (AID 1224867). Also: nearly all actives have a fitted effect of over 50% in size. The method, boiled down:
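HepG2 suspension premixed with RealTime-Glo reagents is plated at 600 cells per well and left 5 h at 37 C/5% CO2. Compounds in DMSO then go in, and bioluminescence reflecting viable cell number is recorded over 40 h.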

Experiment [11] is described as follows: A CellTox Green Cytotoxicity Assay to monitor cytotoxicity in HEK293 cells - 0 hour (AID 1224869). Also: nearly all actives have a fitted effect of over 50% in size. The method, boiled down:
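Seeding of HEK293 cells together with cytotoxicity dye preceded a 5 h incubation at 37 C/5% CO2. Test compounds in DMSO were then added and fluorescence monitored across 40 h.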

Experiment [12] can be described thus: qHTS RealTime-Glo MT Cell Viability Assay in HepG2 cells - 40 hour (AID 1224870). Also: nearly all actives have a fitted effect of over 50% in size. Put shortly: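 Real-time viability: cells seeded at 600 per well together with NanoLuc and cell-permeant prosubstrate, compounds added after 5 h incubation. Luminescence tracked at 0, 8, 16, 24, 32 and 40 h of exposure.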
Experiment [13] deals with Nuclear receptor subfamily 1 group I member 3 (Homo sapiens) (UniProt Q14994). In words: qHTS assay to identify small molecule agonists of the constitutive androstane receptor (CAR) signaling pathway (AID 1224839). Also: nearly all actives have a fitted effect of over 15% in size. The method, boiled down:
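Cells were plated and incubated 4 hrs, then dosed with compounds at 15 concentrations. PK11195 was added to 0.75 uM final. After 24 hrs at 37 C, luciferase luminescence was measured.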

The nature of experiment [14]: qHTS assay to identify small molecule antagonists of the estrogen related receptor signaling pathway with the pleiotropic PPARgamma coactivator (PGC) from Tox21 10K library (AID 1224841; call rule not given here). Put shortly: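 Each well held 2,000 PGC/ERR cells, pre-incubated six hours (37 C, 5% CO2). Test substances in DMSO were added by pin tool and left for 18 h at 37 C before luciferase detection by One-Glo.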

Experiment [15] can be described thus: qHTS assay to identify small molecule agonists of the estrogen related receptor signaling pathway with the pleiotropic PPARgamma coactivator (PGC) from Tox21 10K library (AID 1224842). Also: nearly all actives have a fitted effect of over 15% in size. The method, boiled down: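 Luminescence from One-Glo (30 min, room temperature) measured after PGC/ERR cells had 18 h at 37 C with pinned compound (23 nL in DMSO). Cells had been seeded at 2,000 per well and pre-incubated 6 h.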

Experiment [16] is described as follows: qHTS assay to identify small molecule agonists of H2AX (AID 1224845; active = well fitted activation curve with a large enough effect in the signal ratio in the repeat runs, not every such curve was filed as active; the % refers to the signal ratio). The method, boiled down: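 Phospho-H2AX Ser139 measured by HTRF (ex 320 nm; em 665 and 620 nm) after 24 hr antibody incubation. Compounds, 15 concentrations, 0.76% DMSO, were applied to CHO-K1 cells for 3hr at 37C before lysis.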
Experiment [17] in a line: qHTS assay to identify small molecule antagonists of the estrogen related receptor (ERR) signaling pathway from Tox21 library (AID 1224848). Also: nearly all actives have a fitted effect of over 50% in size. Put shortly:
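Reading was by luminescence 30 min after ONE-Glo addition. Before that, ERR cells at 2,000 per well had rested 6 h at 37 C/5% CO2 and then received pin-tooled compounds in DMSO for 18 h at 37 C.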

A short description of experiment [18]: qHTS assay to identify small molecule agonists of the estrogen related receptor (ERR) signaling pathway from Tox21 library (AID 1224849; calls by dose curve; also: nearly all actives have a fitted effect of over 15% in size). The following applies: ERR reporter cell line, ONE-Glo luciferase, 18 h; at 92.4 µM (top of the series) unless noted. Put shortly: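 Six hours post-seeding at 37 C/5% CO2, ERR cells receive DMSO-solubilised compounds; after 18 h at 37 C, ONE-Glo reagent is applied and luminescence recorded.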

A short description of experiment [19]: qHTS RealTime-Glo MT Cell Viability Assay in HEK293 cells - 32 hour (AID 1224868). The method, boiled down: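 Reads taken at 0, 8, 16, 24, 32 and 40 h from the same wells. HEK293 cells (600/well) carried RealTime-Glo reagents from seeding, with compound added after a 5 h settle at 37 C.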
Experiment [20] in a line: qHTS assay to identify small molecule antagonists of the estrogen related receptor (ERR) signaling pathway from Tox21 library - cell viability counter screen (AID 1224834). Also: nearly all actives have a fitted effect of over 30% in size. The method, boiled down: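 CellTiter-Fluor fluorescence measured; ERR cells; 17.5 h compound incubation at 37 C; 30 min reagent step.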

Each structure is given as a SMILES string. Values without a mark were called inactive. Inconclusive results are not listed. The source made the active and inactive calls. Unless noted, calls follow the shape of the dose curve; as a rule, active = well fitted curve in the direction sought with a large enough effect in the repeat runs; inconclusive = weak or mixed curves; inactive = no such curve, though single readings can be large; an effect the other way counts as inactive or inconclusive.
% is scaled to controls: 0 for no effect and ±100 for the full control effect.

Sequence of Nuclear receptor subfamily 1 group I member 3 (Homo sapiens) (Q14994 whole entry, looked up): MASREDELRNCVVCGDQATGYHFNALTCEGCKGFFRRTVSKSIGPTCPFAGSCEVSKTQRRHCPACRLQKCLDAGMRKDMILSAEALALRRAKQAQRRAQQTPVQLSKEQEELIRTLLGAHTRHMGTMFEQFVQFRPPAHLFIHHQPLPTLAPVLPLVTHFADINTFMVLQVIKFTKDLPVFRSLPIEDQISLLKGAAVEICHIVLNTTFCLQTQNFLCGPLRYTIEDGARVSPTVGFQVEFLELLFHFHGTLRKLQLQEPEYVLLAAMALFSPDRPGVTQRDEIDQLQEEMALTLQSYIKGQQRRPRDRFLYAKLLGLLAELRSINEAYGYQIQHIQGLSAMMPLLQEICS
Sequence of Luciferin 4-monooxygenase (Photinus pyralis) (P08659 whole entry, looked up): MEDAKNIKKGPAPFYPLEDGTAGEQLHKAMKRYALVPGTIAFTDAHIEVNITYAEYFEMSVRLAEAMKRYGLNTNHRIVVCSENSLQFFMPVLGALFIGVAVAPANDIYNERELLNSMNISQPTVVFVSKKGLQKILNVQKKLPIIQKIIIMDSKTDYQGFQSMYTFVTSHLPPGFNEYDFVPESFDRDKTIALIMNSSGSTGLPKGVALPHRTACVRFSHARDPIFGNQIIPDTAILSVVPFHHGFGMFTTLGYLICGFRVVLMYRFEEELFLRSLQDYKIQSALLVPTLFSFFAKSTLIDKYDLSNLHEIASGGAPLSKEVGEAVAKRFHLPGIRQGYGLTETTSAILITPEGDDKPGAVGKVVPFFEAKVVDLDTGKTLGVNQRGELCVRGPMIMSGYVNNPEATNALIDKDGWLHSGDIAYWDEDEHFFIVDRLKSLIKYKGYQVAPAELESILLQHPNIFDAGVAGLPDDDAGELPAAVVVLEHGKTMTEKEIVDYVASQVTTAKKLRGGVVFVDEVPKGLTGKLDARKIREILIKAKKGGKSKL
Sequence of Thyrotropin receptor (Homo sapiens) (P16473 whole entry, looked up): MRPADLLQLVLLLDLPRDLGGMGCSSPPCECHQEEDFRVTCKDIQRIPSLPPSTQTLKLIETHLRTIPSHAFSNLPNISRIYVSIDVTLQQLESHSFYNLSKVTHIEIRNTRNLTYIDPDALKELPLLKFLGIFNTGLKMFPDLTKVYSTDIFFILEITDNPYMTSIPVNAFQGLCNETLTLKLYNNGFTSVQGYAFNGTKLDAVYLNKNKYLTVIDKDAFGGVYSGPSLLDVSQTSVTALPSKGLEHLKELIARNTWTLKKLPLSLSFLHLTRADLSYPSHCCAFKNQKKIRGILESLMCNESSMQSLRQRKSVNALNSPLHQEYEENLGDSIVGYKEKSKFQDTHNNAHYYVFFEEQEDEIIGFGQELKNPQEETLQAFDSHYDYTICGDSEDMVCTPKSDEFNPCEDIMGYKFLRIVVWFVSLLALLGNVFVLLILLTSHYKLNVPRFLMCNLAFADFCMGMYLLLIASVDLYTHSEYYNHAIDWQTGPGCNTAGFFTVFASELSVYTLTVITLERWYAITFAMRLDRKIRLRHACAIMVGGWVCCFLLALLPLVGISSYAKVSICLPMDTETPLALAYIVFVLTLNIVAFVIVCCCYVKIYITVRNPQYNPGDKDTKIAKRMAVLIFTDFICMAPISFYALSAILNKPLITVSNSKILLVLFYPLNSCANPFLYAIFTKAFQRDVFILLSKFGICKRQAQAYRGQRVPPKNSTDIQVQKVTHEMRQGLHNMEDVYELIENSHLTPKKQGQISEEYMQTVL

As to `OCC(CBr)(CBr)CBr`, the Potency in experiment [1] was 70.7 µM (active). For the same compound, the Potency entry in experiment [2], in [3], in experiment [4], in experiment [5], in experiment [6] and in experiment [7] was “inactive” in each case. The Potency entry in experiment [9], in [10], in experiment [11] and in experiment [12] was “inactive” in each case. Moreover, in experiment [8], the compound was classed as inactive.

Consider `OC[C@H]1O[C@@H](O[C@H]2[C@H](O)[C@@H](O)[C@H](O)O[C@@H]2CO)[C@H](O)[C@@H](O)[C@H]1O`, for which the Potency entry in experiment [1], in experiment [2], in experiment [3], in [4], in experiment [13] and in [5] was “inactive” each time. In addition, the Potency result in experiment [14], in experiment [15], in experiment [6], in [7], in experiment [16] and in experiment [9] was “inactive” each time. In addition, the Potency entry in experiment [17], in experiment [10], in experiment [19], in [11] and in experiment [12] was “inactive” throughout. The call in experiment [8] was inactive. The activity change, positive = activation in [18] was 4.49%.

On to `C1CCOC1`, for which the Potency entry in experiment [20], in experiment [2], in experiment [3], in [4], in experiment [5] and in [14] was “inactive” throughout. For the same compound, the Potency entry in experiment [15], in [6], in experiment [7], in experiment [16], in experiment [9] and in [17] was “inactive” each time. For the same compound, the Potency result in experiment [10], in experiment [19], in experiment [11] and in [12] was “inactive” in each case. In addition, in experiment [8], the compound was classed as inactive. Moreover, the activity change, positive = activation in experiment [18] is 1.79%.

`CCC/C=C/CO`: the Potency result in [1], in [2], in [3], in [4], in experiment [13] and in experiment [5] was “inactive” each time. Further, the Potency entry in [6], in experiment [7], in [16], in [9], in experiment [10] and in [19] was “inactive” throughout. In addition, the Potency result in experiment [11] was “inactive”. Moreover, the outcome in [8] was inactive.

Regarding `C=C(C)C(=O)OCCOP(=O)(O)O`, the Potency entry in [1], in [2], in experiment [3], in experiment [4], in experiment [13] and in experiment [5] was “inactive” in each case. In addition, the Potency result in [6], in experiment [7], in experiment [16], in experiment [9], in experiment [10] and in [19] was “inactive” in each case. Besides, the Potency entry in [11] and in [12] was “inactive” each time. Besides, the compound was classed as inactive in [8].

As to `C=CC(C)(O)CC/C=C(\C)CCC=C(C)C` (stereo not given), the Potency result in [20], in experiment [2], in [5], in [7], in [16] and in experiment [9] was “inactive” in each case. Besides, the Potency result in [10], in [19], in experiment [11] and in experiment [12] was “inactive” in each case. Further, the outcome in [8] was inactive.

With `CCOc1ccc(OCC)c(Cl)c1`, the Potency result in experiment [1], in [2], in experiment [3], in experiment [4], in [13] and in experiment [5] was “inactive” throughout. The Potency result in experiment [14], in [15], in experiment [6], in [7], in experiment [16] and in [9] was “inactive” throughout. The Potency entry in experiment [17], in [19], in experiment [11] and in experiment [12] was “inactive” in each case. Besides, in [8], the outcome was inactive. The activity change, positive = activation in experiment [18] is 4.33%.

Consider `NC(=O)Cc1cccc(C(=O)c2ccccc2)c1N`, for which the Potency result in experiment [1], in experiment [2], in experiment [3], in experiment [4], in experiment [13] and in [5] was “inactive” throughout. In addition, the Potency result in experiment [7], in [16], in experiment [9], in [10], in experiment [19] and in [11] was “inactive” in each case. For the same compound, in [8], the result was inactive.
